The panel holds about 83,000 compounds, 20% with a hit somewhere; the sample as a whole holds those more often.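 Each cell line was grown in a 96-well plate and treated with one concentration of compound for 48 hours. Values below 10 were considered active.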 Unmarked numbers belong to inactive results. Calls of active or inactive are those of the source.

Among the test systems are SR leukemia; OVCAR-8 ovarian; OVCAR-5 ovarian; OVCAR-4 ovarian; SK-OV-3 ovarian; IGROV1 ovarian; OVCAR-3 ovarian; HS 578T breast; NCI/ADR-RES ovarian; T-47D breast; BT-549 breast; MDA-MB-435 melanoma; SW-620 colon; MCF7 breast; HCT-116 colon; HCC-2998 colon; KM12 colon.
Holding throughout (test): NCI-60 one-dose screen, 48 h (100 = growth as untreated, 0 = no growth, -100 = all killed)
Common to all, as to settings: 10 µM unless noted

As for `CCOC(=O)c1cn2ncnc(Oc3ccc(NC(=O)NCCN4CCN(C)CC4)c(Cl)c3)c2c1C`, the growth with SR leukemia was -13.9% (active); in the test on OVCAR-8 ovarian it was 64.7%; with OVCAR-5 ovarian it was 97.1%; in the test on OVCAR-4 ovarian it was 72.3%; in the test with SK-OV-3 ovarian it was 95.2%; with IGROV1 ovarian it was 73.3%. Further, the growth in the test with OVCAR-3 ovarian is 76.2%; with HS 578T breast, 74.3%; with NCI/ADR-RES ovarian, 90.8%; in the test on T-47D breast, 25.5%; in the test with BT-549 breast, 77.8%; in the test on MDA-MB-435 melanoma, 40.7%. The growth in the test with SW-620 colon is 69%; in the test with MCF7 breast it was 65.5%; with HCT-116 colon it was 45.3%; in the test with HCC-2998 colon, 89.2%; with KM12 colon, 91.4%.
Consider `COc1ccc2[nH]c(-c3ccccc3)c(/C=C(\C#N)S(=O)(=O)c3ccccc3)c2c1`, for which the growth with SR leukemia is 2.79% (active); with OVCAR-8 ovarian it was 60.7%; in the test on OVCAR-5 ovarian it was 101%; in the test with OVCAR-4 ovarian, 12.5%; in the test with SK-OV-3 ovarian, 73.3%; in the test with IGROV1 ovarian, 67%. Moreover, the growth with OVCAR-3 ovarian was 45.1%; in the test on HS 578T breast, 67.3%; in the test on NCI/ADR-RES ovarian, 30.5%; in the test on T-47D breast, 38.1%; with BT-549 breast, 64.5%; in the test on MDA-MB-435 melanoma, 2.24% (active). In addition, the growth is 35.6% in the test with SW-620 colon; 26.2% in the test with MCF7 breast; 31.4% with HCT-116 colon; 68.4% in the test with HCC-2998 colon; 33.4% in the test with KM12 colon.
For `Cc1ccc(-c2nc(N3CCN(CC(=O)Nc4ccc(Cl)cc4)CC3)c3ccccc3n2)cc1`, the growth was 79.1% in the test with SR leukemia; 92.3% in the test with OVCAR-8 ovarian; 93.9% in the test with OVCAR-5 ovarian; 96.2% with OVCAR-4 ovarian; 94.3% in the test with SK-OV-3 ovarian; 96.3% in the test with IGROV1 ovarian. In addition, the growth in the test with OVCAR-3 ovarian was 97.8%; in the test with HS 578T breast, 92.6%; in the test with NCI/ADR-RES ovarian, 84.5%; with T-47D breast, 80.2%; in the test with BT-549 breast, 102%; in the test on MDA-MB-435 melanoma, 96.4%. Further, the growth with SW-620 colon is 97.5%; with MCF7 breast it was 77.5%; in the test on HCT-116 colon, 89.9%; in the test on HCC-2998 colon, 82.4%; in the test on KM12 colon, 92.4%.
Consider `Cc1[nH]c(C(=O)Nc2ccc(C(=O)NCCN)cc2OC(C)C)c(Cl)c1Cl`, for which the growth with SR leukemia is -51.3% (active); in the test with OVCAR-8 ovarian, 9.08% (active); in the test on OVCAR-5 ovarian it was 89.4%; with OVCAR-4 ovarian it was -12.2% (active); in the test with SK-OV-3 ovarian, 90.5%; with IGROV1 ovarian it was 64.1%. In addition, the growth with OVCAR-3 ovarian is -6.76% (active); in the test with HS 578T breast it was 35.1%; in the test on NCI/ADR-RES ovarian it was 91%; in the test on T-47D breast, -1.29% (active); with BT-549 breast, 103%; with MDA-MB-435 melanoma, -17.6% (active). In addition, the growth was -89% (active) with SW-620 colon; 5.44% (active) in the test with MCF7 breast; -50.1% (active) in the test on HCT-116 colon; -41.7% (active) with HCC-2998 colon; 8.19% (active) with KM12 colon.
Turning to `COc1cc(/C=C/c2ccccc2)cc(OC)c1`, the growth was 86.7% in the test on SR leukemia; 97.7% with OVCAR-8 ovarian; 95.6% in the test with OVCAR-5 ovarian; 105% in the test on OVCAR-4 ovarian; 106% in the test with SK-OV-3 ovarian; 84.6% in the test on IGROV1 ovarian. In addition, the growth was 105% in the test on OVCAR-3 ovarian; 104% with HS 578T breast; 99.6% with NCI/ADR-RES ovarian; 77.9% with T-47D breast; 101% in the test on BT-549 breast; 103% in the test with MDA-MB-435 melanoma. The growth was 100% with SW-620 colon; 71.4% in the test with MCF7 breast; 92.4% in the test with HCT-116 colon; 102% in the test on HCC-2998 colon; 95.6% with KM12 colon.
As to `COc1ccc(C2NC(=O)C(C#N)c3c2sc2c(F)cccc32)c(OC)c1` (stereo not drawn), the growth in the test on SR leukemia is 13.9%; in the test with OVCAR-8 ovarian, 62.3%; with OVCAR-5 ovarian it was 98.9%; in the test on OVCAR-4 ovarian, 53.7%; with SK-OV-3 ovarian, 50.8%; in the test with IGROV1 ovarian it was 52.7%. For the same compound, the growth is 13.8% in the test with OVCAR-3 ovarian; 21.4% in the test on HS 578T breast; 16.7% in the test with NCI/ADR-RES ovarian; 61.7% in the test on T-47D breast; 72.1% with BT-549 breast; -28.7% (active) in the test with MDA-MB-435 melanoma. Moreover, the growth was 32.3% in the test on SW-620 colon; 24.5% with MCF7 breast; 23.8% with HCT-116 colon; 88.3% with HCC-2998 colon; 32% in the test on KM12 colon.
`O=C(N/N=C/[C@H](O)[C@H](O)[C@H](O)CO)c1ccc(NC(=O)c2cccnc2)cc1`: the growth in the test with SR leukemia is 99.9%; in the test on OVCAR-8 ovarian, 102%; with OVCAR-5 ovarian it was 102%; with OVCAR-4 ovarian it was 110%; with SK-OV-3 ovarian, 110%; with IGROV1 ovarian, 107%. The growth was 118% in the test with OVCAR-3 ovarian; 98.4% in the test with HS 578T breast; 109% with NCI/ADR-RES ovarian; 99.2% with T-47D breast; 102% in the test with BT-549 breast; 103% in the test with MDA-MB-435 melanoma. Besides, the growth was 103% in the test on SW-620 colon; 92% in the test with MCF7 breast; 105% with HCT-116 colon; 110% with HCC-2998 colon; 103% with KM12 colon.
For the compound `O=C(Nc1ccc(I)cc1F)c1cc(I)ccc1O`, the growth in the test with SR leukemia was 3.39% (active); with OVCAR-8 ovarian, 12.7%; in the test on OVCAR-5 ovarian it was 21.6%; in the test with OVCAR-4 ovarian, 22.3%; in the test on SK-OV-3 ovarian it was 13.9%; with IGROV1 ovarian it was 18.4%. For the same compound, the growth with OVCAR-3 ovarian was 4.35% (active); in the test on HS 578T breast, 3.07% (active); in the test with NCI/ADR-RES ovarian, 5.58% (active); in the test with T-47D breast, -0.561% (active); in the test with BT-549 breast, -9.42% (active); in the test on MDA-MB-435 melanoma, 2.77% (active). In addition, the growth was 10.8% in the test with SW-620 colon; 3.31% (active) in the test on MCF7 breast; 5.17% (active) in the test with HCT-116 colon; 17.6% with HCC-2998 colon; 2.37% (active) in the test with KM12 colon.
For `O=C(Nc1nc2ccc(F)cc2s1)c1cccnc1Nc1ccc(Cl)cc1Cl`, the growth in the test with SR leukemia was 32.8%; in the test with OVCAR-8 ovarian, 19.5%; with OVCAR-5 ovarian, 64.3%; with OVCAR-4 ovarian, -31.3% (active); in the test with SK-OV-3 ovarian, 44%; in the test with IGROV1 ovarian, 30.5%. Moreover, the growth with OVCAR-3 ovarian was -3.55% (active); in the test with HS 578T breast it was 20.9%; with NCI/ADR-RES ovarian, 1.58% (active); in the test with T-47D breast, 0.802% (active); with BT-549 breast, -9.44% (active); in the test with MDA-MB-435 melanoma, 26.3%. The growth was 20.2% in the test on SW-620 colon; 13% in the test with MCF7 breast; 11% in the test on HCT-116 colon; 8.35% (active) in the test with HCC-2998 colon; 9.49% (active) with KM12 colon.
